Experimental data taken from paper PMC11062922 (Nature Chemical Biology, 2023).
Read-outs that look alike come from different tables or passages of the source.

Test system: PKN1
Conditions: read-out: apparent Kd, n = 1

## Lestaurtinib
Compound concentrations:100 nM and 1000 nM (sheet 'Lestaurtinib' of Supplementary Table 1),run:Lestaurtinib_02422_R2,Plate:MR006
  potency estimated from few doses: 52.5 nM
Compound concentrations:100 nM and 1000 nM (sheet 'Lestaurtinib' of Supplementary Table 1),run:Lestaurtinib_02437_R1,Plate:MR007
  potency estimated from few doses: 578 nM
Compound concentrations:100 nM and 1000 nM (sheet 'Lestaurtinib' of Supplementary Table 1),run:Lestaurtinib_02437_R2,Plate:MR007
  potency estimated from few doses: 490 nM
Compound concentrations:100 nM and 1000 nM (sheet 'Lestaurtinib' of Supplementary Table 1),run:Lestaurtinib_02438_R1,Plate:MR008
  potency estimated from few doses: 516 nM
Compound concentrations:100 nM and 1000 nM (sheet 'Lestaurtinib' of Supplementary Table 1),run:Lestaurtinib_02438_R2,Plate:MR008
  potency estimated from few doses: 520 nM
Compound concentrations:100 nM and 1000 nM (sheet 'Lestaurtinib' of Supplementary Table 1),run:Lestaurtinib_02438_R3,Plate:MR008
  potency estimated from few doses: 483 nM
Compound concentrations:100 nM and 1000 nM (sheet 'Lestaurtinib' of Supplementary Table 1),run:Lestaurtinib_02443_R1,Plate:MR009
  potency estimated from few doses: 429 nM
Compound concentrations:100 nM and 1000 nM (sheet 'Lestaurtinib' of Supplementary Table 1),run:Lestaurtinib_02443_R2,Plate:MR009
  potency estimated from few doses: 415 nM
Compound concentrations:100 nM and 1000 nM (sheet 'Lestaurtinib' of Supplementary Table 1),run:Lestaurtinib_02443_R3,Plate:MR009
  potency estimated from few doses: 397 nM
Compound concentrations:100 nM and 1000 nM (sheet 'Lestaurtinib' of Supplementary Table 1),run:Lestaurtinib_02473_R1,Plate:MR010
  potency estimated from few doses: 430 nM
Compound concentrations:100 nM and 1000 nM (sheet 'Lestaurtinib' of Supplementary Table 1),run:Lestaurtinib_02473_R2,Plate:MR010
  potency estimated from few doses: 385 nM
Compound concentrations:100 nM and 1000 nM (sheet 'Lestaurtinib' of Supplementary Table 1),run:Lestaurtinib_02482_R1,Plate:MR011
  potency estimated from few doses: 508 nM
Compound concentrations:100 nM and 1000 nM (sheet 'Lestaurtinib' of Supplementary Table 1),run:Lestaurtinib_02482_R2,Plate:MR011
  potency estimated from few doses: 460 nM
Compound concentrations:100 nM and 1000 nM (sheet 'Lestaurtinib' of Supplementary Table 1),run:Lestaurtinib_02482_R3,Plate:MR011
  potency estimated from few doses: 432 nM
Compound concentrations:100 nM and 1000 nM (sheet 'Lestaurtinib' of Supplementary Table 1),run:Lestaurtinib_02487_R3,Plate:MR012
  potency estimated from few doses: 500 nM
Compound concentrations:100 nM and 1000 nM (sheet 'Lestaurtinib' of Supplementary Table 1),run:Lestaurtinib_02496_R1,Plate:MR013
  potency estimated from few doses: 473 nM
Compound concentrations:100 nM and 1000 nM (sheet 'Lestaurtinib' of Supplementary Table 1),run:Lestaurtinib_02496_R2,Plate:MR013
  potency estimated from few doses: 455 nM
Compound concentrations:100 nM and 1000 nM (sheet 'Lestaurtinib' of Supplementary Table 1),run:Lestaurtinib_02496_R3,Plate:MR013
  potency estimated from few doses: 459 nM
Compound concentrations:100 nM and 1000 nM (sheet 'Lestaurtinib' of Supplementary Table 1),run:Lestaurtinib_02566_R1,Plate:MR014
  potency estimated from few doses: 512 nM
Compound concentrations:100 nM and 1000 nM (sheet 'Lestaurtinib' of Supplementary Table 1),run:Lestaurtinib_02566_R3,Plate:MR014
  potency estimated from few doses: 539 nM
Compound concentrations:100 nM and 1000 nM (sheet 'Lestaurtinib' of Supplementary Table 1),run:Lestaurtinib_02572_R1,Plate:MR015
  potency estimated from few doses: 628 nM
Compound concentrations:100 nM and 1000 nM (sheet 'Lestaurtinib' of Supplementary Table 1),run:Lestaurtinib_02572_R2,Plate:MR015
  potency estimated from few doses: 517 nM
Compound concentrations:100 nM and 1000 nM (sheet 'Lestaurtinib' of Supplementary Table 1),run:Lestaurtinib_02572_R3,Plate:MR015
  potency estimated from few doses: 559 nM
Compound concentrations:100 nM and 1000 nM (sheet 'Lestaurtinib' of Supplementary Table 1),run:Lestaurtinib_02577_R2,Plate:MR016
  potency estimated from few doses: 613 nM
Compound concentrations:100 nM and 1000 nM (sheet 'Lestaurtinib' of Supplementary Table 1),run:Lestaurtinib_02577_R3,Plate:MR016
  potency estimated from few doses: 470 nM
Compound concentrations:100 nM and 1000 nM (sheet 'Lestaurtinib' of Supplementary Table 1),run:Lestaurtinib_02584_R1,Plate:MR017
  potency estimated from few doses: 493 nM
Compound concentrations:100 nM and 1000 nM (sheet 'Lestaurtinib' of Supplementary Table 1),run:Lestaurtinib_02584_R2,Plate:MR017
  potency estimated from few doses: 437 nM
Compound concentrations:100 nM and 1000 nM (sheet 'Lestaurtinib' of Supplementary Table 1),run:Lestaurtinib_02584_R3,Plate:MR017
  potency estimated from few doses: 508 nM
Compound concentrations:100 nM and 1000 nM (sheet 'Lestaurtinib' of Supplementary Table 1),run:Lestaurtinib_02601_R1,Plate:MR018
  potency estimated from few doses: 580 nM
Compound concentrations:100 nM and 1000 nM (sheet 'Lestaurtinib' of Supplementary Table 1),run:Lestaurtinib_02601_R2,Plate:MR018
  potency estimated from few doses: 523 nM
Compound concentrations:100 nM and 1000 nM (sheet 'Lestaurtinib' of Supplementary Table 1),run:Lestaurtinib_02601_R3,Plate:MR018
  potency estimated from few doses: 615 nM
Compound concentrations:100 nM and 1000 nM (sheet 'Lestaurtinib' of Supplementary Table 1),run:Lestaurtinib_02606_R3,Plate:MR019
  potency estimated from few doses: 534 nM
Compound concentrations:100 nM and 1000 nM (sheet 'Lestaurtinib' of Supplementary Table 1),run:Lestaurtinib_02624_R1,Plate:MR020
  potency estimated from few doses: 496 nM
Compound concentrations:100 nM and 1000 nM (sheet 'Lestaurtinib' of Supplementary Table 1),run:Lestaurtinib_02624_R2,Plate:MR020
  potency estimated from few doses: 430 nM
Compound concentrations:100 nM and 1000 nM (sheet 'Lestaurtinib' of Supplementary Table 1),run:Lestaurtinib_02624_R3,Plate:MR020
  potency estimated from few doses: 513 nM
Compound concentrations:100 nM and 1000 nM (sheet 'Lestaurtinib' of Supplementary Table 1),run:Lestaurtinib_02724_R1,Plate:MR021
  potency estimated from few doses: 487 nM
Compound concentrations:100 nM and 1000 nM (sheet 'Lestaurtinib' of Supplementary Table 1),run:Lestaurtinib_02724_R2,Plate:MR021
  potency estimated from few doses: 386 nM
Compound concentrations:100 nM and 1000 nM (sheet 'Lestaurtinib' of Supplementary Table 1),run:Lestaurtinib_02741_R3,Plate:MR023
  potency estimated from few doses: 518 nM
Compound concentrations:100 nM and 1000 nM (sheet 'Lestaurtinib' of Supplementary Table 1),run:Lestaurtinib_02748_R1,Plate:MR024
  potency estimated from few doses: 418 nM
Compound concentrations:100 nM and 1000 nM (sheet 'Lestaurtinib' of Supplementary Table 1),run:Lestaurtinib_02748_R2,Plate:MR024
  potency estimated from few doses: 511 nM
Compound concentrations:100 nM and 1000 nM (sheet 'Lestaurtinib' of Supplementary Table 1),run:Lestaurtinib_02748_R3,Plate:MR024
  potency estimated from few doses: 440 nM
Compound concentrations:100 nM and 1000 nM (sheet 'Lestaurtinib' of Supplementary Table 1),run:Lestaurtinib_02752_R1,Plate:MR025
  potency estimated from few doses: 489 nM
Compound concentrations:100 nM and 1000 nM (sheet 'Lestaurtinib' of Supplementary Table 1),run:Lestaurtinib_02752_R2,Plate:MR025
  potency estimated from few doses: 414 nM
Compound concentrations:100 nM and 1000 nM (sheet 'Lestaurtinib' of Supplementary Table 1),run:Lestaurtinib_02752_R3,Plate:MR025
  potency estimated from few doses: 448 nM
Compound concentrations:100 nM and 1000 nM (sheet 'Lestaurtinib' of Supplementary Table 1),run:Lestaurtinib_02765_R1,Plate:MR026
  potency estimated from few doses: 524 nM
Compound concentrations:100 nM and 1000 nM (sheet 'Lestaurtinib' of Supplementary Table 1),run:Lestaurtinib_02765_R3,Plate:MR026
  potency estimated from few doses: 568 nM
Compound concentrations:100 nM and 1000 nM (sheet 'Lestaurtinib' of Supplementary Table 1),run:Lestaurtinib_02766_R1,Plate:MR027
  potency estimated from few doses: 532 nM
